The panel holds about 79,000 compounds, 15% with a hit somewhere; the sample as a whole holds those more often. Calls of active or inactive are those of the source. Rule as the data show it: active = growth inhibition above about 70%; inactive = the rest.
Assay: NCI Yeast Anticancer Drug Screen. Data for the rad14 strain (AID 159);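 also: 0% = growth of vehicle-treated control cultures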
Conditions: S. cerevisiae rad14 strain growth inhibition, active compounds read high
Method: Growth inhibition of yeast strains with defined genetic alterations is measured as a screen for potential anti-cancer activity. Selected strains with alterations in DNA damage repair or cell cycle control were exposed to compounds and growth inhibition was measured relative to vehicle treated controls. The strain used in this assay is rad14

Measured: growth inhibition

O=C1OC(=O)C2CCCC3CCCC1C32 (stereo not given)
active: at 33.0 µM 87% | at 100.0 µM 94%
inactive: at 1.2 µM 17% | at 3.7 µM 28% | at 11.0 µM 47%

O=C(N=Nc1ccccc1Cl)NNc1ccccc1Cl
inactive: at 1.2 µM -3% | at 3.7 µM -9% | at 11.0 µM -2% | at 33.0 µM 5% | at 100.0 µM 11%

O=C1C=CC(=O)N1c1ccc2c(c1)Cc1cc(NC(=O)C(F)(F)F)ccc1-2
active: at 100.0 µM 83%
inactive: at 1.2 µM 20% | at 3.7 µM 31% | at 11.0 µM 42% | at 33.0 µM 66%

C[C@@H]1C[C@H]2[C@@H]3CCC4=CC(=O)C=C[C@]4(C)[C@@]3(Cl)[C@@H](Cl)C[C@]2(C)[C@@]1(O)C(=O)COP(=O)(O)O
inactive: at 1.2 µM -1% | at 3.7 µM 0% | at 11.0 µM -2% | at 33.0 µM -2% | at 100.0 µM 1%

CN(C)c1ccc(C(C#N)=C(C#N)C#N)cc1
inactive: at 1.2 µM 3% | at 3.7 µM 8% | at 11.0 µM 10% | at 33.0 µM 11% | at 100.0 µM 33%

Fc1ccc(NC(=S)SCc2ccc3c(c2)OCO3)cc1F
active: at 33.0 µM 99% | at 100.0 µM 94%
inactive: at 1.2 µM -9% | at 3.7 µM 20% | at 11.0 µM 65%

CCCCN(CCCC)CCSc1ccc(Cl)cc1
inactive: at 1.2 µM 3% | at 3.7 µM -5% | at 11.0 µM 0% | at 33.0 µM 12%
active: at 100.0 µM 92%

Cc1c(C(=O)C(=O)c2ccccc2)c(C)c(C(=O)C(=O)c2ccccc2)c(C)c1C(=O)C(=O)c1ccccc1
inactive: at 1.2 µM -2% | at 3.7 µM -3% | at 11.0 µM -4% | at 33.0 µM -8% | at 100.0 µM -13%

Reference: PubChem BioAssay (NCI)
